The values that follow come from PubChem BioAssay.

Assay [1] is described as follows: compounds binding Alexa647 anti-His antibody – biochemical, small-molecule microarray, 635 nm fluorescence, artefact control for SMM control protein annotation, primary screen (AID 1128).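 Note: score merges feature fluorescence with signal-to-noise for each printed compound spot.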 To be noted: higher = more signal.
In assay [2] the test system is Human papillomavirus type 1a E7 protein (residues 1-88). Briefly: HPV1a E7 small-molecule binders, primary screen, biochemical, small-molecule microarray, residues 1-88, 635 nm (AID 1129). Conditions: small-molecule microarray binding, fluorescence 635 nm; higher = more signal.
The target of assay [3] is Focal adhesion kinase 1 (Homo sapiens) (UniProt Q05397). As to the kind of experiment: PTK2 protein binding on printed compound slides – biochemical, small-molecule microarray, 635/667 nm fluorescence, BSA, DTT, primary screen (AID 1130).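 Note: composite of spot emission at 667 nm and signal to noise over triplicate slides.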 To be noted: 635 nm fluorescence, higher = more signal.
Focal adhesion kinase 1 (Homo sapiens), sequence (Q05397 whole entry, looked up): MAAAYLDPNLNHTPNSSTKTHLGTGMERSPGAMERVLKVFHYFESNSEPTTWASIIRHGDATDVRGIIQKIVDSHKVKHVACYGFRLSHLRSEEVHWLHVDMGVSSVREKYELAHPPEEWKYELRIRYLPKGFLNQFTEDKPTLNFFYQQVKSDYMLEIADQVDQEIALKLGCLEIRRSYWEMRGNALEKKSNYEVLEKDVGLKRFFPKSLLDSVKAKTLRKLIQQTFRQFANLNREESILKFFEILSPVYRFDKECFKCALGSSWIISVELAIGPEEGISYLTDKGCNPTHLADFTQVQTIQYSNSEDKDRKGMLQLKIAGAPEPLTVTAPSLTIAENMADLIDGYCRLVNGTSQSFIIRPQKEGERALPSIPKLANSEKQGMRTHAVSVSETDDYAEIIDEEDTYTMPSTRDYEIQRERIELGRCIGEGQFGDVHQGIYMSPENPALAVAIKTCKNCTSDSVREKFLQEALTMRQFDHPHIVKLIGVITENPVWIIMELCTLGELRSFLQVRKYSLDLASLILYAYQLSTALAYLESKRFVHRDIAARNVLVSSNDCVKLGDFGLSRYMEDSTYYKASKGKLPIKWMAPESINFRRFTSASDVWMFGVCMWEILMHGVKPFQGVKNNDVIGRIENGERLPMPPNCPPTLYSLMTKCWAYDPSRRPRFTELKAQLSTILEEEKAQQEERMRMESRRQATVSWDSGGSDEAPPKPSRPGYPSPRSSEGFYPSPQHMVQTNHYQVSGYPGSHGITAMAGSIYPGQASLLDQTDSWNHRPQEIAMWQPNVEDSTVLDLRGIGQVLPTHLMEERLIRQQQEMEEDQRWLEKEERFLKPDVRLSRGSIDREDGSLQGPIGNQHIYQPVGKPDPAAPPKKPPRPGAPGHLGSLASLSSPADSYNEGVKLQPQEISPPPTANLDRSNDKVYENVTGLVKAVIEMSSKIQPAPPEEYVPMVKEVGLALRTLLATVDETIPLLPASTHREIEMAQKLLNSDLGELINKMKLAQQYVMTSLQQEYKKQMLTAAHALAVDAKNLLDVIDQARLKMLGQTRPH
Assay [4] concerns Fibrinogen (Alexa647-labelled). Briefly: Alexa647-fibrinogen binding to printed small molecules – biochemical, small-molecule microarray, 635/667 nm fluorescence, artefact control for SMM control-protein annotation, profiling panel (AID 1131).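 Note: z-score merges 667 nm fluorescence with per-spot signal-to-noise over triplicate slides.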 Conditions: fibrinogen-A647 binding fluorescence, higher = more signal.
For assay [5], the target named is Follistatin (Homo sapiens) (UniProt P19883). As to the kind of experiment: FST protein binding to printed compounds – biochemical, small-molecule microarray, 635/667 nm fluorescence, primary screen (AID 1132). Conditions: 635 nm fluorescence, higher = more signal.
Follistatin (Homo sapiens), sequence (P19883 whole entry, looked up): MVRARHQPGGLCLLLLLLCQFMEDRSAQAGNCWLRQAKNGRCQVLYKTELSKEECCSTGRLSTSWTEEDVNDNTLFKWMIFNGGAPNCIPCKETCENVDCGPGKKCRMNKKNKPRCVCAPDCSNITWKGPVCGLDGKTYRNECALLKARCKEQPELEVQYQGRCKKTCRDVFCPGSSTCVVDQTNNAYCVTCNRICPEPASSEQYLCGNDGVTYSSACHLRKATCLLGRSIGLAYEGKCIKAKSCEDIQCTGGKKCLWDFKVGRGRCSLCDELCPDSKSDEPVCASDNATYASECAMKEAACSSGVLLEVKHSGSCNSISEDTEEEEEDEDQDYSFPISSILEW
Assay [6] has as its target Fibroblast growth factor 2 (Homo sapiens) (UniProt P09038). Briefly: basic fibroblast growth factor binding to printed compounds – biochemical, small-molecule microarray, 635/667 nm fluorescence, primary screen (AID 1133). Conditions: FGF2, fluorescence 635/667, higher = more signal.
Assay [7] in a line: JC-1 mitochondrial potential readout, lung cancer cells – cell-based, A549, JC-1 fluorescence, basal, 24 h, 100 nL, profiling panel (AID 1138).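 Note: A549 lung adenocarcinoma cells under basal conditions with no added stimulus; test concentration not given here.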 Conditions: higher = more signal.
Another assay has as its system Lefty1. Briefly: Lefty1 protein binding to printed compounds – biochemical, small-molecule microarray, 635/667 nm fluorescence, primary screen (AID 1139). To be noted: fluorescence 635/667, higher = more signal.
Assay [8] concerns wheat germ agglutinin (Triticum aestivum), Alexa647-labelled. As to the kind of experiment: Alexa647-WGA lectin binding to printed small molecules – biochemical, small-molecule microarray, 635/667 nm fluorescence, artefact control for SMM control-protein annotation, profiling panel (AID 1140).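 Note: score merges 667 nm feature emission with signal to noise over triplicate slides.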 Conditions: WGA-A647 binding, 635 nm fluorescence, higher = more signal.
Assay [9] concerns the target Luciferin 4-monooxygenase (Photinus pyralis) (UniProt P08659). As to the kind of experiment: inhibition of purified Photinus pyralis luciferase – biochemical, luminescence, purified enzyme, 2006 set, primary screen (AID 1141).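 Note: cell-free assay with purified firefly luciferase at 100 ng per well in PBS; test concentration not given here.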 Conditions: purified firefly luciferase, SteadyGlo luminescence, 30 min; higher = more signal, called active from +8 up or from −8 down.
The subject of assay [10] is Wnt5a (protein binding on small-molecule microarray). Briefly: small molecules binding Wnt5a protein – biophysical, small-molecule microarray, 635/667 nm fluorescence, primary screen (AID 1142).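 Note: fluorescence read at 667 nm with signal to noise per printed feature.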 To be noted: 635 nm fluorescence, higher = more signal.
Assay [11] in a line: ATP-based viability of Huh7 replicon cells – cell-based, CellTiter-Glo luminescence, basal, 48 h, cytotoxicity control for HCV replication inhibitor project, primary screen (AID 1143).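 Note: Huh7 hepatoma cells carrying a hepatitis C replication reporter with no stimulus; test concentration not given here.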 Conditions: higher = more signal, called active from +8 up or from −8 down.
A short description of assay [12]: basal CRE-LacZ reporter activity in PC12 – cell-based, unstimulated, primary screen (AID 1145). To be noted: no forskolin, luminescence, 4.5 h, higher = more signal, called active from +8 up or from −8 down.
Assay [13] can be described thus: forskolin-driven CRE-LacZ activity in PC12 – cell-based, CRE-LacZ reporter, forskolin-stimulated, primary screen (AID 1146).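 Note: PC12 cells with 6xCRE LacZ reporter stimulated by forskolin 10 µM; beta-galactosidase reporter signal reflecting CREB driven transcription.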 Conditions: luminescence, 4.5 h, higher = more signal, called active from +8 up or from −8 down.
Assay [14] concerns the target Streptavidin (Streptomyces avidinii) (UniProt P22629). As to the kind of experiment: compounds binding control protein streptavidin – biophysical, small-molecule microarray, 635/667 nm fluorescence, artefact control for SMM compound annotation, primary screen (AID 1147).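 Note: signal reflects streptavidin binding to arrayed compounds as a control protein.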 Conditions: higher = more signal.
Assay [15] in a line: probe aInhba binding on compound microarray – biochemical, small-molecule microarray, 635/667 nm fluorescence, primary screen (AID 1148).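 Note: score merges 667nm spot fluorescence with signal-to-noise for antibody binding to printed compounds.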 Conditions: higher = more signal.
In assay [16] the target is Torsin-1A (Homo sapiens) (UniProt O14656). As to the kind of experiment: TOR1A wild-type binding on microarray – cell lysate, small-molecule microarray, lysate, 635/667 nm, primary screen (AID 1149). Conditions: COS7 hTOR1A-WT lysate, 635 nm fluorescence, higher = more signal.
Torsin-1A (Homo sapiens), sequence (O14656 whole entry, looked up): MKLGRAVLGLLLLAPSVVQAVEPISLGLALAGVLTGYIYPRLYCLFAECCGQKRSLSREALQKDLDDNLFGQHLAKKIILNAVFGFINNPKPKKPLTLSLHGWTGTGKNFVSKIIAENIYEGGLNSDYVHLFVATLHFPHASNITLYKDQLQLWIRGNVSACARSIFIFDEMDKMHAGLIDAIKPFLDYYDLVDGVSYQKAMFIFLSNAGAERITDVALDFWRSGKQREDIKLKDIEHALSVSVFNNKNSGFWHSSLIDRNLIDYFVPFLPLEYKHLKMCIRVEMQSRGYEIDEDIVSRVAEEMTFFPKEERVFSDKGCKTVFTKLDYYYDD
The target is the same in assay [17]. Briefly: torsin A mutant lysate binding on microarrays – cell lysate, small-molecule microarray, COS7 lysate, 635/667 nm fluorescence, primary screen (AID 1150).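 Note: score pools 667 nm emission and signal to noise measuring lysate protein binding.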 To be noted: COS7 hTOR1A mutant lysate, 635 nm fluorescence, higher = more signal.
The subject of assay [18] is Sonic hedgehog protein (Shh). Briefly: Sonic hedgehog microarray binding compounds – biochemical, small-molecule microarray, 635/667 nm fluorescence, primary screen (AID 1151).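 Note: Shh protein binding to compounds spotted on small-molecule microarray slides; score combines spot fluorescence intensity with signal-to-noise across triplicate slides.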 To be noted: 635 nm fluorescence, higher = more signal.

Calls of active or inactive are those of the source.

Fibroblast growth factor 2 (Homo sapiens), sequence (P09038 whole entry, looked up): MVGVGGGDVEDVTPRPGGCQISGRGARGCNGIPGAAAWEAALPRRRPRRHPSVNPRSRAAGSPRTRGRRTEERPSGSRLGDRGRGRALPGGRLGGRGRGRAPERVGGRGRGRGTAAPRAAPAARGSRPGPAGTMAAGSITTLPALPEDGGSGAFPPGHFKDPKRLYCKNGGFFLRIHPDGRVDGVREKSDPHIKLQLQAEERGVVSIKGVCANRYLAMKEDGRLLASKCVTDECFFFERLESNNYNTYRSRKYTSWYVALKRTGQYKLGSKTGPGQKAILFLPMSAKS
Streptavidin (Streptomyces avidinii), sequence (P22629 whole entry, looked up): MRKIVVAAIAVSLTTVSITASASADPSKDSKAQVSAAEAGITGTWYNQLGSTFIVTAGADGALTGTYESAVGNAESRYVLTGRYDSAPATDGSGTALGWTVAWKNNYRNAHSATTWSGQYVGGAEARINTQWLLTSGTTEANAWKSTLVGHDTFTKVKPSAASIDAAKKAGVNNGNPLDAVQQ
Luciferin 4-monooxygenase (Photinus pyralis), sequence (P08659 whole entry, looked up): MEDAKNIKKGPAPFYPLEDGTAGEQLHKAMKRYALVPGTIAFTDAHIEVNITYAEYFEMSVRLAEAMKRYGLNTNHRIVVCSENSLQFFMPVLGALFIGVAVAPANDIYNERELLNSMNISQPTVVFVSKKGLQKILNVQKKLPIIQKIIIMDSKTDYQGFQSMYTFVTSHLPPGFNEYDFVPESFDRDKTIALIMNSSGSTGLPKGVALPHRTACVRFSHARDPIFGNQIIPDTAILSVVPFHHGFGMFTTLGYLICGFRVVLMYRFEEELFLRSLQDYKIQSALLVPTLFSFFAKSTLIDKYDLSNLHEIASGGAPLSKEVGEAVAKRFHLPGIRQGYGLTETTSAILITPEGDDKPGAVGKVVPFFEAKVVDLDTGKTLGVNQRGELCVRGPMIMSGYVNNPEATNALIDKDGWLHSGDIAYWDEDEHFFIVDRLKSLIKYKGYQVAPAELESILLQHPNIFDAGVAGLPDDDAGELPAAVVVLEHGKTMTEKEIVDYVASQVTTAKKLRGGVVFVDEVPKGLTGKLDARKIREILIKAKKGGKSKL

For `CC(=O)NCCCC[C@@H]1NC(=O)[C@@H]2C[C@H](C(=O)NCCCCCNC(=O)CS)[C@H](c3ccc(O)cc3)N2C1=O`, the composite z-score in assay [1] was 0.133; in assay [2] it was -0.265; in assay [3], -0.295; in [4] it was -0.786; in assay [5] it was 1.44; in [6] it was 0.746. In addition, the composite z-score is 1.4 in the assay with Lefty1; -0.802 in assay [8]; 0.443 in assay [10]; -0.654 in assay [14]; -0.179 in [15]; 0.0918 in the assay with Torsin-1A (Homo sapiens) [16]. Moreover, the composite z-score with Torsin-1A (Homo sapiens) [17] was 0.324; in assay [18] it was 1.49. The z-score in assay [7] was 1.18; in assay [9] it was -1.88 (inactive); in [11], -1.62 (inactive); in [12] it was -0.134 (inactive); in assay [13], -1.45 (inactive).

As to `COc1cccc([C@@H]2[C@@H](C)CC[C@H]3C(=O)N4[C@H](c5cccc(OC)c5)[C@@H](C)CC[C@H]4C(=O)N23)c1`, the composite z-score in [1] is 0.584; in assay [2], 0.276; in assay [3], -0.175; in assay [4], 0.817; in assay [5], 0.614; in assay [6] it was 0.428. Besides, the composite z-score in the assay with Lefty1 is 0.418; in assay [8], 0.248; in [10] it was 0.0508; in [14] it was 0.258; in assay [15] it was 0.054; with Torsin-1A (Homo sapiens) [16], 0.504. Moreover, the values for the composite z-score (with Torsin-1A (Homo sapiens) [17]; in assay [18]) were 0.824 and 0.944, respectively. Also, the z-score was 1.55 in assay [7]; -1.78 (inactive) in assay [9]; -1.88 (inactive) in assay [11]; 1.38 (inactive) in assay [12]; -1.18 (inactive) in [13].

For the molecule `C=CCC1=C[C@H]2[C@H]([C@@H]3C=C[C@]2(CC=C)C(=O)[C@]32CO2)[C@@]2(CO2)C1=O`, the composite z-score in [1] was -0.131; in [2], -1.2; in [3] it was -0.263; in assay [4] it was -0.571; in [5], 1.45; in [6], 1.45. Further, the composite z-score was 1.58 in the assay with Lefty1; -0.0818 in [8]; 0.123 in assay [10]; 0.843 in assay [14]; -0.0021 in [15]; 0.919 in the assay with Torsin-1A (Homo sapiens) [16]. The results for the composite z-score (with Torsin-1A (Homo sapiens) [17]; in [18]) were -0.0031 and 2.11, respectively. Moreover, the z-score was 1.84 in assay [7]; -1.01 (inactive) in assay [9]; -3.26 (inactive) in assay [11]; 2.21 (inactive) in assay [12]; 1.62 (inactive) in assay [13].

For `CC(C)(C)OC(=O)CC[C@]1(C(=O)NCCN2CCOCC2)N=C(c2ccc(OCCCO)cc2)O[C@H]1c1ccccc1CN=[N+]=[N-]`, the composite z-score in [1] was 2.63; in assay [2] it was 1.17; in [3] it was 1.17; in [4], 0.75; in assay [5], -0.651; in [6], -0.962. The composite z-score in the assay with Lefty1 is -0.697; in [8] it was 1.31; in [10], 0.358; in assay [14], 0.225; in assay [15], 0.0386; with Torsin-1A (Homo sapiens) [16], 0.474. In addition, the composite z-score is 1.06 with Torsin-1A (Homo sapiens) [17] and -0.577 in assay [18]. For the same molecule, the z-score is 0.22 in [7]; -0.736 (inactive) in assay [9]; -1.11 (inactive) in assay [11]; 1.57 (inactive) in assay [12]; -1.79 (inactive) in assay [13].

On to `C=C(/C(=C/C[C@@H](OC(=O)c1ccncc1)c1ccc(CO)o1)c1cnc2ccccc2c1)C(C)C`, for which the composite z-score in [1] worked out at 1.73; in assay [2], 0.969; in assay [3], 0.462; in assay [4], 0.954; in [5], 1.32; in [6], 1.07. Also, the composite z-score in the assay with Lefty1 was 0.949; in [8], 1.4; in assay [10], 0.117; in assay [14], 1.72; in [15], 0.0464; with Torsin-1A (Homo sapiens) [16] it was 0.165. The composite z-score in the assay with Torsin-1A (Homo sapiens) [17] was 0.475; in assay [18] it was 1.15. For the same molecule, the z-score was 0.313 in assay [7]; -4.43 (inactive) in assay [9]; -1.35 (inactive) in assay [11]; 2.21 (inactive) in assay [12]; -0.42 (inactive) in assay [13].
